Compound activity: PubChem BioAssay, several laboratories
Only some compounds are listed: those with a hit (about 2.2% of all), similar ones and a draw of the others.
Myeloid diff 2: compounds promoting myeloid differentiation. ER-HoxA9 myeloid progenitors, lysozyme-GFP differentiation, flow cytometry. calls only at 10 µM. hit rate 1% among 360,000;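 active = normalized GFP-positive differentiation at or above the plate's own cutoff, the solvent-only control mean plus 3 SD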;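 also: cells exposed to compound for four days before flow analysis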
ABCB6 inh MLPCN: human ABCB6 transporter inhibition; K562-ABCB6 porphyrin accumulation, flow cytometry, 1 h; hits give low values; Q9NP58; hit rate 0.19% among 360,000; fluorescence ratio to DMSO, % at 10 µM;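 active = fluorescence ratio to DMSO below 75%, the collection mean minus 3 SD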;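 also: signal is porphyrin accumulated inside mitochondria; 100% equals median channel fluorescence of DMSO control wells; lower ratio means ABCB6 inhibition with less porphyrin fluorescence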
Target sequence (Q9NP58 whole entry, looked up): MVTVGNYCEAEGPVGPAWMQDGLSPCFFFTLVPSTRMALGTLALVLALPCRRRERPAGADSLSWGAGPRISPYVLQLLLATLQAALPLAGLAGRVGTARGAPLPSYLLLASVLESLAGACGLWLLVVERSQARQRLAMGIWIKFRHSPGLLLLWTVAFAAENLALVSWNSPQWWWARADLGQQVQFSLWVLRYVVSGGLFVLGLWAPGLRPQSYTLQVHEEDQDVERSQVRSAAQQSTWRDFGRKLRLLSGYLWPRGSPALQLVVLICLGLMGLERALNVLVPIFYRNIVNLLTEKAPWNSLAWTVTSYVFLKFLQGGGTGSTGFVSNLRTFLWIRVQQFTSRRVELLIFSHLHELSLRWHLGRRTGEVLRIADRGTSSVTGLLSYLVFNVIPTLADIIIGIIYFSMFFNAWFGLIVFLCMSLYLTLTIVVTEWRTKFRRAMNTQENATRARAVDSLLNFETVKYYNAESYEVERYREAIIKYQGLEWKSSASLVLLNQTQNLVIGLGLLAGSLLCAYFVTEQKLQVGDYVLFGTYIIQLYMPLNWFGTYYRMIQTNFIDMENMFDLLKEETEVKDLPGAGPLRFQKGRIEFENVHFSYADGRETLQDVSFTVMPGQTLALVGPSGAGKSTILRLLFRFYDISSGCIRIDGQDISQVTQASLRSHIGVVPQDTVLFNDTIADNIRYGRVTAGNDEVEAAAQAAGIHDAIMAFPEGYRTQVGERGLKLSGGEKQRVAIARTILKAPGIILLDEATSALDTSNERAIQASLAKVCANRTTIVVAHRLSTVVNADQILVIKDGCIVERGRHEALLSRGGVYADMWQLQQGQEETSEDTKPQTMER
H9c2 protect: protects H9c2 cardiomyocytes from peroxide injury. hit rate 0.63% among 360,000. H2O2 injury protection, ATPLite, 2 h. AID 588492. protection from H2O2 cell death, % at 20 µM;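 active = compounds giving at least 50% protection of heart cells from peroxide-induced death in the single-dose screen, raw or plate-pattern-corrected value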;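 also: 0% = DMSO wells with peroxide and 100% = DMSO wells without peroxide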
beta cell repl: inducers of beta-cell replication in MIN6 cells. MIN6 cells proliferation, ATPlite luminescence, 48 h; cells starved in 0.2% serum; 100% = growth in 10% serum. proliferation, % at 10 µM. hit rate 0.29% among 330,000. AID 2380;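 active = compounds whose signal lies at least 3.5 SD above the mean of all wells on their plate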;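 also: 0% = DMSO-treated cells in low-serum medium and 100% = 10% serum control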
hiPSC survival: hiPSC single-cell survival enhancement; ATPlite luminescence; 100% = ROCK inhibitor wells, 0% = DMSO; survival enhancement, % at 20 µM; hit rate 0.044% among 360,000; AID 602274; in the data active = survival enhancement above about 18%;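 also: cells exposed to compounds for 16 hours before the ATP read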
Myeloid diff: myeloid differentiation induction | ER-HoxA9 myeloid progenitors, GFP/Mac1 double-positive flow | shares compounds with Myeloid diff 2 | hit rate 2% among 2,300 | AID 651706 | calls only;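 active = share of green or green-and-red cells above 9 and 9% in run 1 or 4 and 3% in run 2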
GFP autofluor: flagged as fluorescent in myeloid differentiation counter-screen | shares compounds with Myeloid diff 2 | ER-HoxA9 myeloid progenitors, no estrogen, GFP autofluorescence flow cytometry; vehicle wells 0%, positive control 100% | AID 651707 | fluorescence response, % (test concentration not listed) | hit rate 7.4% among 2,300;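 active = over 5% cells positive for green fluorescent reporter, or over 2% positive for both it and APC stain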;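 also: range taken on the double positive population between DMSO and positive control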
Starred values were filed as active, the others as inactive; i = inactive; ? = inconclusive; . = no result given; + = active, no number.

SMILES	Myeloid diff 2	ABCB6 inh MLPCN	H9c2 protect	beta cell repl	hiPSC survival	Myeloid diff	GFP autofluor
Cc1cc(Cl)ccc1OCC(=O)Nc1nc(-c2cccnc2)cs1	i	98	-1	-3	0	.	.
O=C(CSc1nc2ccsc2c(=O)n1NC(=O)c1ccccc1)Nc1nccs1	+	102	4	0	1	i	0
Cc1ccc(S(=O)(=O)N(C)Cc2cc3ccccc3[nH]c2=O)cc1	i	98	2	-3	4	i	0
CCOC(=O)C(C)n1nc(C)c2sc3ccccc3c2c1=O (configuration not stated)	i	105	6	4	-2	.	.
CCCN(CCC)CCNC(=O)c1cc2c(-c3ccc(Cl)cc3)nn(C)c2s1	?	94	-16	-5	0	.	.
Oc1[nH]c2ccccc2c1N=Nc1nc(Nc2ccccc2)nc(N2CCOCC2)n1	i	91	28	-5	-1	.	.
Cc1cccc(N2CCN(C(=O)c3cccc(N4C(=O)C5C6C=CC(C6)C5C4=O)c3)CC2C)c1 (configuration not stated)	i	94	7	-3	0	.	.
Cc1cc(NC(=O)/C=C/c2ccccc2Cl)no1	i	97	-4	0	4	i	1
CCC(=O)N1CCN(CCN=CC2=C(O)CC(C)(C)CC2=O)CC1	i	96	-3	-2	-2	.	.
CN(C)S(=O)(=O)c1cc(NC(=O)COC(=O)Cc2cccc3ccccc23)ccc1Cl	i	90	-9	0	0	.	.
COc1ccc2c(C)nc(Nc3nc(C)cc(C)n3)nc2c1	i	105	21	-1	0	i	35*
COc1ccc(OCc2cc(C(=O)NC3CCOCC3)no2)c2ccccc12	i	106	-17	0	0	.	.
CC(Sc1nnnn1C)C(=O)Nc1ccc(N2CCOCC2)cc1 (configuration not stated)	i	83	0	1	5	.	.
CC(C)(C)NC(=O)/C(=C\c1ccco1)NC(=O)c1ccco1	i	98	-1	0	1	.	.
CCC(CC)c1nnc(NC(=O)C2CC(=O)N(CCc3ccc(F)cc3)C2)s1 (configuration not stated)	i	99	-8	-1	0	.	.
Cc1cccc(C(=O)NCC(=O)N2CCCCCCC2)c1	i	102	9	3	0	.	.
O=c1[nH]c(CN2CCN(c3ccccc3)CC2)nc2scc(-c3ccccc3)c12	+	112	-5	0	-2	i	0
COc1ccc(-c2cc(NC=O)c3ncc(-c4cccc(C(F)(F)F)c4)n3c2)c(OC)c1	+	112	-8	.	-3	i	0
COc1ccc(-c2cccc(-c3cc(=O)oc4cc(OC)cc(OC)c34)c2)cc1	?	100	-12	.	-3	.	.
CC(=O)OCCCCON1C(=O)c2ccccc2C1=O	.	120	4	1	0	i	0
CC(=O)Nc1ccc(-c2ccnc3c2CC(C(=O)Nc2cccc(C(F)(F)F)c2)O3)cc1 (configuration not stated)	+	100	7	.	-1	i	0
O=CNc1ccc2c3c(cccc13)-c1ccccc1-2	+	109	-6	.	0	i	0
CCOc1ccc(C(=O)Nc2cccc(-c3nc4cccnc4o3)c2)cc1Cl	+	92	50*	-5	3	i	0
COc1cccc(-c2c(NC(=O)c3ccco3)n(-c3ccc(C)cc3)nc(C)c2=O)c1	+	98	-2	0	-1	i	0
O=C(CC1SCCNC1=O)Nc1cccc(Cl)c1 (configuration not stated)	i	95	-4	-1	0	.	.
SMILES	Myeloid diff 2	ABCB6 inh MLPCN	H9c2 protect	beta cell repl	hiPSC survival	Myeloid diff	GFP autofluor
CCOC(=O)c1c(C)[nH]c(C(=O)COC(=O)/C=C/c2ccc(OC(F)F)cc2)c1C	i	109	2	0	0	.	.
Cc1cc(C)c2cccc(N)c2n1	i	109	-3	-3	1	.	.
COC(=O)c1cccc2c1-c1ccccc1/C2=N\NC(N)=O	i	99	32	-5	-1	.	.
COc1ccc(C(=O)NNS(=O)(=O)c2ccc(OC)cc2)cc1	i	93	3	-3	0	.	.
O=C(COC(=O)/C=C/c1ccc2ccccc2n1)NNC(=O)c1ccccc1	i	98	5	.	1	.	.
COC(=O)C1CC2=C(CCCC2=O)NC1=O (configuration not stated)	i	97	2	.	-1	i	0
O=[N+]([O-])c1ccc(-c2ccc(/C=N/Nc3nc(N4CCCC4)nc(N4CCCC4)n3)o2)cc1	+	425	-21	-6	1	i	6.0*
COc1ccc2[nH]c3nc(SCC(=O)NNC(=O)c4ccc(OC)c(OC)c4)nnc3c2c1	i	96	-9	-1	6	i	0
CCCCn1c(-c2ccc(Cl)c(Cl)c2)nc2cc3[nH]c(=O)c(C(C)C)nc3cc21	i	93	-12	-3	-3	.	.
COC(=O)Cc1c(C)c2ccc(OC(=O)c3ccccc3)cc2oc1=O	i	100	2	0	-3	i	0
COc1cc(C(=O)NCCC(=O)NCc2c(F)cc(F)cc2F)cc(OC)c1OC	i	98	5	-2	0	i	0
CCn1cc(/C=N\NC(=O)c2cc(-c3ccccc3OC)nc3ccccc23)c(C)n1	i	93	10	-2	-1	.	.
Cc1cc(C)cc(OCc2nc(-c3cccnc3)no2)c1	+	112	5	0	0	i	0
CC1Nc2ncnc(N3CCOCC3)c2N(Cc2ccccc2)C1=O (configuration not stated)	i	101	2	-1	3	i	0
CC(=O)c1ccc(N2CCN(C(=O)c3cc4c(-c5ccccc5F)nn(C)c4s3)CC2)cc1	i	75	-8	-5	0	.	.
CN(C(=O)CSc1nc(-c2cccs2)nc2ccccc12)C1CCS(=O)(=O)C1 (configuration not stated)	i	92	10	-2	3	.	.
CN=C1SC(CC(=O)Nc2cccc(C(F)(F)F)c2)C(=O)N1C (configuration not stated)	i	100	6	-3	-1	i	0
Cc1cccc(NC(=O)c2nc[nH]c2C(=O)NCCN(CCNC(=O)c2[nH]cnc2C(=O)Nc2cccc(C)c2)CCNC(=O)c2[nH]cnc2C(=O)Nc2cccc(C)c2)c1	i	94	8	-5	3	.	.
COC(=O)CC1COc2ccccc2N1S(=O)(=O)c1ccc(Br)cc1 (configuration not stated)	i	89	-7	-1	0	.	.
C[C@@H](NC(=O)[C@@H]1Cc2ccccc2CN1)C(=O)Nc1ccc2c(c1)OCCO2	i	103	1	-4	2	.	.
Cc1ccccc1C(=O)N1CCC(C(=O)Nc2ccccc2Cl)CC1	i	96	7	-1	0	.	.
O=C(Nc1ccccc1N1CCOCC1)c1ccc([N+](=O)[O-])o1	i	95	0	-6	0	i	0
Cc1ccc(-c2cc3ccccc3nc2N)cc1	i	106	-15	-2	0	.	.
COc1ccc2c(c1)C(c1ccc(C)o1)=NNC(c1ccccc1)=N2	i	99	13	-2	0	.	.
CCN(CC)C(=O)CSc1nnc(SC(C)C(=O)NC2CC2)s1 (configuration not stated)	i	98	5	0	0	i	0
